PubChem BioAssay AID1851 (National Center for Advancing Translational Sciences (NCATS), 2009)
Among all 16,000 compounds or so, about 5,800 (36%) were called active. Inconclusive results (about 23%) are left out. The list shows a part of the results. A number with no mark means an inactive call. The call rests on the fitted dose curve; in most records, active means well fitted curve in the direction sought with a large enough effect; inconclusive means small, poorly fitted or top-dose-only effect, or effect the other way; inactive means no such curve, though single readings can be large or run the other way.

Target: Cytochrome P450 2C19 (Homo sapiens) (UniProt P33261)
Sequence (P33261 whole entry, looked up): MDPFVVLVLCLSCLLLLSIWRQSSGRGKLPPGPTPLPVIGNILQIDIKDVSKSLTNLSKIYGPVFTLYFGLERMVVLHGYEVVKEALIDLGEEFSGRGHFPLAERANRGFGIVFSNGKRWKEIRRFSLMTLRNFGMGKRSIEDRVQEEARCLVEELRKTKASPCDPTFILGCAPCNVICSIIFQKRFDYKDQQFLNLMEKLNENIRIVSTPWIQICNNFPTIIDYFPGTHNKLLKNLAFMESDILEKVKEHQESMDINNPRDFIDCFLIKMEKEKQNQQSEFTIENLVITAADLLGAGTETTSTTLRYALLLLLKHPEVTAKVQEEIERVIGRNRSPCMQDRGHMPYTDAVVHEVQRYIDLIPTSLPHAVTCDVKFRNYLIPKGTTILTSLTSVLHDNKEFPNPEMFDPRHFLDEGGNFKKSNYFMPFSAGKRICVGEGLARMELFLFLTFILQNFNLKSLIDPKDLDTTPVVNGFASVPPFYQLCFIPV
Assay: Cytochrome panel assay with activity outcomes
Settings: recombinant CYP, pro-luciferin dealkylation, luminescence, p450-cyp2c19; series mostly up to 57.1 µM; activity, negative = inhibition: at the top concentration
On the % scale 0 is the no-effect control and ±100 the full control effect.

Structure (SMILES)	AC50	activity, negative = inhibition
CCCOc1ccc(C(=O)CCNc2ccc(C)c(Cl)c2)cc1	0.398 µM (active)	–
O=C1C=C(NCC2CCCO2)C2(CCCCC2)O1 (stereo not given)	–	-39.1%
CCOc1ccc(-c2nnc3n2N=C(c2ccc(OC)cc2)CS3)cc1	4.47 µM (active)	–
CO[C@@H]1COC(=O)[C@@H](C)NC(=O)C/C=C\[C@@H](C)[C@H](NS(=O)(=O)c2ccc(C)cc2)COC(=O)[C@H](C)NC(=O)C/C=C\[C@H]1C	–	1.72% [at 11.4 µM]
COC(=O)C/C=C\[C@@H](C)[C@@H](/C=N\O[C@@H]1O[C@H](COC(C)=O)[C@H](OC(C)=O)[C@H](OC(C)=O)[C@H]1OC(C)=O)OC	–	-12.5% [at 11.4 µM]
O=C(N[C@@H](Cc1ccccc1)C(=O)CCl)OCc1ccccc1	5.01 µM (active)	–
COC(=O)[C@@H]1[C@@H]2C[C@H]3c4[nH]c5cc(OC)ccc5c4CCN3C[C@@H]2C[C@H](OC(=O)c2cc(OC)c(OC)c(OC)c2)[C@H]1OC	–	-17.8% [at 25.6 µM]
CN(Cc1ccco1)c1ncncc1-c1ccccc1C(F)(F)F	3.98 µM (active)	–
CCN(CC)c1ccc(NC(=O)c2cnn(CC)c2)cc1	28.2 µM (active)	–
N#CCCn1c(=O)c(-c2cccc(C#N)c2)nc2cnc(N3CCOCC3)nc21	–	-0.444%
C#C[C@H](N)CCC(=O)O	–	75.3%
COc1ccc2[nH]cc(CCNc3nc(-c4cccnc4)nc4ccccc34)c2c1	0.501 µM (active)	–
c1cn(-c2ncnc3ccc(-c4ccoc4)cc23)cn1	10 µM (active)	–
N#Cc1cccc(-c2ccc3ncnc(NCc4ccccc4)c3c2)c1	–	-32.2%
C[C@H](O/N=C1/[C@H]2O[C@@H]2[C@@H](O)[C@H]2[C@H]1CCn1c(=O)n(-c3ccccc3)c(=O)n12)c1cn([C@H]2COC[C@H]2O)nn1	–	42.5% [at 11.4 µM]
O=S(=O)(/N=C(/Nc1ccc(F)cc1F)c1ccc(Cl)cc1)c1ccccc1	–	-10.4%
CC(=O)Nc1nnc(S(N)(=O)=O)s1	–	2.11% [at 25.6 µM]
CCOc1c2ccc(C(=O)NCc3ccc4c(c3)OCO4)cc2nn1CC	31.6 µM (active)	–
CCOc1ccc(CN(C(=O)c2oc3ccccc3c2C)C2CCS(=O)(=O)C2)cc1 (stereo not given)	1.41 µM (active)	–
CCC/C=C(\CCC)C(NS(=O)(=O)c1cccc2cccnc12)c1ccc(C(=O)OC)cc1 (stereo not given)	3.16 µM (active)	–
CCOc1ccc(Cc2nccc3cc(OCC)c(OCC)cc23)cc1OCC	–	8.39% [at 25.6 µM]
O=C(CSc1nc2ccccc2c(=O)n1CCCC(=O)N1CCCC1)NCc1ccco1	4.47 µM (active)	–
Cc1ccc(S(=O)(=O)N(Cc2ccccc2)c2ccccc2C(=O)NCc2ccco2)cc1	3.55 µM (active)	–
CC(C)=CCC/C(C)=C/CO/N=C1/C[C@@H](O)[C@@H](O)[C@@H]2[C@@H]3C(=O)N(C[C@@H]4CCCO4)C(=O)[C@H]3CC[C@H]12	–	-12% [at 11.4 µM]
Cc1ccc(C(C)C)n1C(=O)OC(C)(C)C	–	4.81% [at 11.4 µM]
